Results filed as inconclusive are left out. A call without a number means that no potency is given here. Active and inactive are the calls of the source. Calls follow the shape of the full dose curve.
Potency is read from the fitted curve at half-maximal effect.

The assay can be described thus: Validation screen for inhibitors of Lassa infection (AID 463096). The note with it: Lassa virus infection, cell-based; series mostly up to 46.1 µM.
Consider `CC(C)NCC(O)COc1cccc2[nH]ccc12` (stereo unspecified), for which the Potency result is “inactive”.

`Nc1nnc(-c2cccc(Cl)c2Cl)c(N)n1`: the Potency entry was “inactive”.

For the compound `CC(=O)CCCCn1c(=O)c2c(ncn2C)n(C)c1=O`, the Potency entry is “inactive”.

Consider `COCCCC/C(=N\OCCN)c1ccc(C(F)(F)F)cc1`, for which the Potency entry is “inactive”.

For `COc1ccc([C@@H]2Sc3ccccc3N(CCN(C)C)C(=O)[C@@H]2OC(C)=O)cc1`, the Potency was 1.41 µM (active).

Consider `CC1=C(/C=C/C(C)=C/C=C/C(C)=C/C(=O)Nc2ccc(O)cc2)C(C)(C)CCC1`, for which the Potency entry is “inactive”.

As to `Cc1cn[nH]c1`, the Potency entry is “inactive”.

On to `C[C@](N)(Cc1ccc(O)c(O)c1)C(=O)O`, for which the Potency result is “inactive”.

As to `Cc1ccccc1C(OCCN(C)C)c1ccccc1` (stereo unspecified), the Potency entry was “inactive”.

In the case of `N[C@@H]1CONC1=O`, the Potency result is “inactive”.

In the case of `CC1=NS(=O)(=O)c2cc(Cl)ccc2N1`, the Potency result was “inactive”.

For the compound `N=c1nc(N2CCCCC2)cc(N)n1O`, the Potency entry is “inactive”.

In the case of `Cc1nc2n(c(=O)c1CCN1CCC(c3noc4cc(F)ccc34)CC1)CCCC2`, the Potency entry is “inactive”.

On to `O=C1CCC(N2C(=O)c3ccccc3C2=O)C(=O)N1` (stereo unspecified), for which the Potency entry was “inactive”.

Take `Cc1ccccc1N1C(=O)c2cc(S(N)(=O)=O)c(Cl)cc2NC1C` (stereo unspecified): the Potency entry was “inactive”.

In the case of `CC(COc1ccccc1)N(CCCl)Cc1ccccc1` (stereo unspecified), the Potency result was “inactive”.

As for `COC(=O)[C@H]1[C@H]2C[C@@H]3c4[nH]c5cc(OC)ccc5c4CCN3C[C@H]2C[C@@H](OC(=O)c2cc(OC)c(OC)c(OC)c2)[C@@H]1OC`, the Potency is 7.94 µM (active).

`O=NN(CCCl)C(=O)NCCCl`: the Potency result is “inactive”.

Take `CC1(C)NC(=O)N(c2ccc([N+](=O)[O-])c(C(F)(F)F)c2)C1=O`: the Potency entry is “inactive”.

As to `CNC1(C)C2CCC(C2)C1(C)C` (stereo unspecified), the Potency result was “inactive”.

`CCN(CC)CCNC(=O)c1cc(Cl)c(N)cc1OC`: the Potency result was “inactive”.

`CC12CC3CC(C)(C1)CC(N)(C3)C2`: the Potency result was “inactive”.

With `COC(=O)Nc1nc2ccc(C(=O)c3cccs3)cc2[nH]1`, the Potency result was “inactive”.

For `CN/C(=C\[N+](=O)[O-])NCCSCc1ccc(CN(C)C)o1`, the Potency entry is “inactive”.

Turning to `O=c1n(CCCN2CCN(c3cccc(Cl)c3)CC2)nc2ccccn12`, the Potency entry was “inactive”.

Turning to `Cc1[nH]c(=O)c(C#N)cc1-c1ccncc1`, the Potency entry was “inactive”.

As to `CN(C)CC/C=C1\c2ccccc2COc2ccccc21`, the Potency result is “inactive”.

Take `O=C(c1ccccc1)c1ccc2n1CCC2C(=O)O` (stereo unspecified): the Potency result was “inactive”.

On to `CC(C(=O)O)c1cccc(C(=O)c2ccccc2)c1` (stereo unspecified), for which the Potency entry was “inactive”.

For `CN(C)CC[C@@H](c1ccc(Br)cc1)c1ccccn1`, the Potency entry is “inactive”.

As to `Cc1cccc(C)c1OCC(C)N` (stereo unspecified), the Potency result was “inactive”.
